Test results from ChEMBL document CHEMBL1961873, “Compounds: GSK PKIS; Assays: Nanosyn kinase panel” (2012).

Columns and labels:
[1] = target: Tyrosine-protein kinase Fer (Homo sapiens) (UniProt P16591); details: at 1 µM
[2] = target: Tyrosine-protein kinase Fes/Fps (Homo sapiens) (UniProt P07332); details: at 0.1 µM
[3] = target: Tyrosine-protein kinase Fes/Fps (Homo sapiens) (UniProt P07332); details: at 1 µM
[4] = target: Fibroblast growth factor receptor 1 (Homo sapiens) (UniProt P11362); details: at 0.1 µM
[5] = target: Fibroblast growth factor receptor 1 (Homo sapiens) (UniProt P11362); details: at 1 µM
[6] = target: Fibroblast growth factor receptor 2 (Homo sapiens) (UniProt P21802); details: at 0.1 µM
[7] = target: Fibroblast growth factor receptor 2 (Homo sapiens) (UniProt P21802); details: at 1 µM
[8] = target: Fibroblast growth factor receptor 3 (Homo sapiens) (UniProt P22607); details: at 0.1 µM
[9] = target: Fibroblast growth factor receptor 3 (Homo sapiens) (UniProt P22607); details: at 1 µM
[10] = target: Fibroblast growth factor receptor 4 (Homo sapiens) (UniProt P22455); details: at 0.1 µM;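 note: values are mean percent inhibition of FGFR4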
Fibroblast growth factor receptor 4 (Homo sapiens), sequence (P22455 22-802 limits assumed): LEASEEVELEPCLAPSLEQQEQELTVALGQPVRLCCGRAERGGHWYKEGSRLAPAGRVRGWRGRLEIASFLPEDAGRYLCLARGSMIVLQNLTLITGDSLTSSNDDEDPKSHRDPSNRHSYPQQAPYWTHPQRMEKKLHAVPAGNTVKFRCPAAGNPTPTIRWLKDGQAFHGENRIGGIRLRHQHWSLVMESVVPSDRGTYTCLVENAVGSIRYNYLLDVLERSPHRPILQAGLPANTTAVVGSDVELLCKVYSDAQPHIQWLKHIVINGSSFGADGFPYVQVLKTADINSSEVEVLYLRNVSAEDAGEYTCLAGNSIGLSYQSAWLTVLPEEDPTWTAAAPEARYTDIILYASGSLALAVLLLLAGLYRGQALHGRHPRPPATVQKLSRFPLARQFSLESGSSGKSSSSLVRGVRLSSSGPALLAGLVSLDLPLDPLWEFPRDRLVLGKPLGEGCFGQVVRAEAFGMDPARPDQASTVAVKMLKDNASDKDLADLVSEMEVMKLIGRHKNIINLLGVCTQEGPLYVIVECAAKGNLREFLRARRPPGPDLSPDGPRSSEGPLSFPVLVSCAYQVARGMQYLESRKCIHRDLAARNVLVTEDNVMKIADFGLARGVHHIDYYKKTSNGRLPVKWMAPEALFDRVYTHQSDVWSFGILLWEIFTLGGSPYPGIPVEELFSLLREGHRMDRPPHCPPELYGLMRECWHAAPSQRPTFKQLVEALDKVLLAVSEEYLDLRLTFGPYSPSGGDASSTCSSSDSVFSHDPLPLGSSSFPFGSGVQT

Tyrosine-protein kinase Fes/Fps (Homo sapiens), sequence (P07332 whole entry): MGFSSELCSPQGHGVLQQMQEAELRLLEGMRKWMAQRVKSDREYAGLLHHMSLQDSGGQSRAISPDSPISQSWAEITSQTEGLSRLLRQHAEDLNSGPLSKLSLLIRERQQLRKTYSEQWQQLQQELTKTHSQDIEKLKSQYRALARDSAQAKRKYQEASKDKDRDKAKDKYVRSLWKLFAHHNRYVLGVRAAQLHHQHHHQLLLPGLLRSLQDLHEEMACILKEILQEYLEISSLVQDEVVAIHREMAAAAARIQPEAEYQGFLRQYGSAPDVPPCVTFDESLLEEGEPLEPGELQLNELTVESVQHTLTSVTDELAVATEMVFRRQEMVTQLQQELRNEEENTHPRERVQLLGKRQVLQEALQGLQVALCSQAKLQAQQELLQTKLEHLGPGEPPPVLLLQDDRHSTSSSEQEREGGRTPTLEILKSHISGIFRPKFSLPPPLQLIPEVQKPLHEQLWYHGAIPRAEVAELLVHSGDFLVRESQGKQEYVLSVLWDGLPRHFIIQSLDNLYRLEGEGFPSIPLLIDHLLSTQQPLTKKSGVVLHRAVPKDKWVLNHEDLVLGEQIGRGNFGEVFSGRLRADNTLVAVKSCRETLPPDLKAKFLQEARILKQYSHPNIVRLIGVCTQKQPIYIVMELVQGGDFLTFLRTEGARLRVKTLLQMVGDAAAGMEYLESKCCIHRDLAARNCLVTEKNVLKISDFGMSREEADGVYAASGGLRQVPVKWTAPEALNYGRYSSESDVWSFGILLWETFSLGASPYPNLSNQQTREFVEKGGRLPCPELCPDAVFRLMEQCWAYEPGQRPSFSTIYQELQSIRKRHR
Tyrosine-protein kinase Fer (Homo sapiens), sequence (P16591 whole entry, looked up): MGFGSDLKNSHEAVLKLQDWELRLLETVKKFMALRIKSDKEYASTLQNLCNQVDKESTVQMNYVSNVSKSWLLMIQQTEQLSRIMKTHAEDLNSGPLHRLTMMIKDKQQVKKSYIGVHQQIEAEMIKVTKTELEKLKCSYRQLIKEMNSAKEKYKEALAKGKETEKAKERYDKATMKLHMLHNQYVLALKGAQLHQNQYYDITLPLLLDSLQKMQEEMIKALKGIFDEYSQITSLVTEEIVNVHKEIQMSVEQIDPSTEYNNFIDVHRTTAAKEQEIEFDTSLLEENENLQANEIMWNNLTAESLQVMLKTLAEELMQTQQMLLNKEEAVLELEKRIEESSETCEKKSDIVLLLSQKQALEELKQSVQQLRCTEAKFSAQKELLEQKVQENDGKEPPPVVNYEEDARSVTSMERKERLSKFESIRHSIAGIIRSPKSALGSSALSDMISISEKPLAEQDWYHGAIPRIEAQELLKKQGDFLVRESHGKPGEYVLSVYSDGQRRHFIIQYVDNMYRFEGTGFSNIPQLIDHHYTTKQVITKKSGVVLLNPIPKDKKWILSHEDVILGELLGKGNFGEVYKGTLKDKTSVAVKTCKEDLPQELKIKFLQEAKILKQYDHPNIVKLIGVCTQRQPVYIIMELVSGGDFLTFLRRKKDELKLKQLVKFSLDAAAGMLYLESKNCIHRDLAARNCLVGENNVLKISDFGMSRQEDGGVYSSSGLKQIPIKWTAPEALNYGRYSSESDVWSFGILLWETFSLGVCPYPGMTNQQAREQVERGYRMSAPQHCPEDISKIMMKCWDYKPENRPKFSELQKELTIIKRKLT
Fibroblast growth factor receptor 1 (Homo sapiens), sequence (P11362 22-822 limits assumed): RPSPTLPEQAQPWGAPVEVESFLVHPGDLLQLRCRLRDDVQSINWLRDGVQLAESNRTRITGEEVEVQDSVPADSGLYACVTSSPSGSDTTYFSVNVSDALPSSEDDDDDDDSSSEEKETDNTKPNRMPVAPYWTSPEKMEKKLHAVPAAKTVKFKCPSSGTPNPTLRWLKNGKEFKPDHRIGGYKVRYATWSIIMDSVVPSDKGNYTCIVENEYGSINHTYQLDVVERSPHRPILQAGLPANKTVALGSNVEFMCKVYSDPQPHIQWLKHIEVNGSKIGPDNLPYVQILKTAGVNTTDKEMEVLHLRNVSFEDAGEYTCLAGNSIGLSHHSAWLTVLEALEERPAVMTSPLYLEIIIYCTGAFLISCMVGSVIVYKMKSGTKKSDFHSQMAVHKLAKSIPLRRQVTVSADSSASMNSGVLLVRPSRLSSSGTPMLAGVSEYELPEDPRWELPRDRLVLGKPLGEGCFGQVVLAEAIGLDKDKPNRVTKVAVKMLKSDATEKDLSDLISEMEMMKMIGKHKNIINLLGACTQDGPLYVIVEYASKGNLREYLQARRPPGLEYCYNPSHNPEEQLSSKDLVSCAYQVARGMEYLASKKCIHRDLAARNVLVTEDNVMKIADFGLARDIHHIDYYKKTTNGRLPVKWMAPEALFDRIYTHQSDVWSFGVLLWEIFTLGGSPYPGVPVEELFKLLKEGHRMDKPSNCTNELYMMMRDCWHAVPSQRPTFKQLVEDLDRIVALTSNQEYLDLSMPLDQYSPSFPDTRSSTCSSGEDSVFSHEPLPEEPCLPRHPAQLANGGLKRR
Fibroblast growth factor receptor 3 (Homo sapiens), sequence (P22607 23-806 limits assumed): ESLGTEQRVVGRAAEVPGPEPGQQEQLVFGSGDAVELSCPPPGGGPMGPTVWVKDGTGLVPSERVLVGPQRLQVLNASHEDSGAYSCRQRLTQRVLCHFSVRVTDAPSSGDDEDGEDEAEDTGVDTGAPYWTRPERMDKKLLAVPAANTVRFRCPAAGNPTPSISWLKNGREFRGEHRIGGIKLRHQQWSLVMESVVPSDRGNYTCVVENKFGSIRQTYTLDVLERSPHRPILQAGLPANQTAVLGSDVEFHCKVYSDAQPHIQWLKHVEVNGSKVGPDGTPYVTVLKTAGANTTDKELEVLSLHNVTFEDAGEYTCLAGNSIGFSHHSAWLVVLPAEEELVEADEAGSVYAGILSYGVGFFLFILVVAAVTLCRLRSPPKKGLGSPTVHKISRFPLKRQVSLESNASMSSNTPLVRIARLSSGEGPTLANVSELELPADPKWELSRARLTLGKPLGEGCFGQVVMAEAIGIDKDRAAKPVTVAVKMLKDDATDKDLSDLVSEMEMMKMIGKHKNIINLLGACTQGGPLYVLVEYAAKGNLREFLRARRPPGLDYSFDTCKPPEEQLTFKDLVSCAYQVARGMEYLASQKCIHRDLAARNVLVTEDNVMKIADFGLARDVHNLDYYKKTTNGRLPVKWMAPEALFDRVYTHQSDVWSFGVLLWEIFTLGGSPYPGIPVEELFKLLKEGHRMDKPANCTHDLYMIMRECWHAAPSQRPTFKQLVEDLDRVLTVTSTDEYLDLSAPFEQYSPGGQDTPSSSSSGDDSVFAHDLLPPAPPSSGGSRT
Fibroblast growth factor receptor 2 (Homo sapiens), sequence (P21802 22-821 limits assumed): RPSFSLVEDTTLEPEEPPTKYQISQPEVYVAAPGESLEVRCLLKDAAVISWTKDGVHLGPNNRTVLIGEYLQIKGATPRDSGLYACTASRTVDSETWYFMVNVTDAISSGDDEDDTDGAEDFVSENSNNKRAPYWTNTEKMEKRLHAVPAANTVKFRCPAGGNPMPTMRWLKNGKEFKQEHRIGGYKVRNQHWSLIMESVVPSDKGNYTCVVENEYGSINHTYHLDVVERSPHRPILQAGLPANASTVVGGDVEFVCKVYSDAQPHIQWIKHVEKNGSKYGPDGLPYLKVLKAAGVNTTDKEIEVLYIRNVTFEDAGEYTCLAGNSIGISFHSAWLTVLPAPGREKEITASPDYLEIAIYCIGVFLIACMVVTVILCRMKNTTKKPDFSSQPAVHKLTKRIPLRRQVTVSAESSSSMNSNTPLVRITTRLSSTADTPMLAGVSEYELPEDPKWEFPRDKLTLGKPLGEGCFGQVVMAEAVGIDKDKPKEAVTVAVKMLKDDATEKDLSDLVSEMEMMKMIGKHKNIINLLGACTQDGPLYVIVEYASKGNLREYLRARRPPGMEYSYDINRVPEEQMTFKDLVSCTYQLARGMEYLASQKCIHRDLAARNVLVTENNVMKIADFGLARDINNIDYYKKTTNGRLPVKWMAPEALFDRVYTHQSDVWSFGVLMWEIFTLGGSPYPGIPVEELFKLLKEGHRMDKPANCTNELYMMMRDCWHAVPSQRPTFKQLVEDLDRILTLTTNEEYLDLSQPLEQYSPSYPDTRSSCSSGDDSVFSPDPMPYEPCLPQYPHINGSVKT

| SMILES | inhibition [1] | inhibition [2] | inhibition [3] | inhibition [4] | inhibition [5] | inhibition [6] | inhibition [7] | inhibition [8] | inhibition [9] | inhibition [10] |
| --- | --- | --- | --- | --- | --- | --- | --- | --- | --- | --- |
| C[C@@H](Oc1cc(-n2cnc3ccc(OC4CCN(C)CC4)cc32)sc1C(N)=O)c1ccccc1Cl | 3.96% | 2.48% | 3.52% | 2.78% | 9.26% | 4.51% | 8.58% | 4.86% | 9.86% | -0.28% |
| Fc1ccc(-c2ncn(C3CCNCC3)c2-c2ccnc(Oc3ccc(Oc4ccccc4)cc3)n2)cc1 | 5.54% | 3.48% | 4.42% | 6.98% | 2.81% | 6.96% | 5.56% | 7.61% | 5.27% | -7.37% |
| O=C1Nc2ccccc2/C1=C/Nc1ccc(-n2cncn2)cc1 | 11.2% | 2.67% | 2.63% | 2.75% | 9.98% | 5.38% | 24.9% | 7.96% | 22% | – |
| CCS(=O)(=O)c1ccc(OC)c(Nc2ncc(-c3cccc(-c4ccccc4F)c3)o2)c1 | 2.29% | -0.07% | 0.23% | 6.92% | 40% | 29.3% | 60.6% | 29.3% | 65.5% | 3.01% |
| O=C(Nc1n[nH]c2nc(-c3ccc(O)cc3)c(Br)cc12)C1CC1 | 7.42% | 3.04% | 3.83% | 7.1% | 21.4% | 7.18% | 17.9% | 8.23% | 12.5% | 0.04% |
| CN(C)CCCNc1nccc(-c2c(-c3ccc(F)cc3)nn3cc(C(F)(F)F)ccc23)n1 | 1.37% | 0.87% | 1.2% | 0.95% | 0.04% | -2.72% | 0.99% | -1.5% | -0.97% | -3.68% |
| NCc1ccc(-n2c(-c3nonc3N)nc3cnccc32)cc1 | 5.77% | 12.8% | 13% | 4.07% | 6.76% | 6.5% | 9.9% | 9.59% | 6.14% | -4.29% |
| Cc1ccc(C(=O)NC2CCC2)cc1-c1ccc(C(=O)NCC2CC2)cc1 | 2.82% | 2.48% | 1.75% | 5.21% | 0.27% | 2.36% | 3.31% | 3.29% | 3.04% | 0.25% |
| COc1ccc2ncn(-c3cc(O[C@H](C)c4ccccc4Cl)c(C(N)=O)s3)c2c1 | 3.7% | 2.74% | 1.59% | -0.72% | 4.65% | -0.16% | 5.18% | 1.57% | 4.59% | -1.86% |
| COc1cc2ncn(-c3cc(OCCc4ccccc4)c(C(N)=O)s3)c2cc1OC | 1.49% | 1.6% | 1.71% | 14.8% | 2.62% | 1.97% | 3.63% | 2.83% | 2.85% | -0.14% |
| COC(=O)Nc1nc2ccc(Sc3ccc(NC(=O)Nc4cc(C(F)(F)F)ccc4F)cc3)cc2[nH]1 | 1.11% | 0.33% | -0.58% | -1.07% | -3.15% | 0.25% | 4% | 2.1% | 2.77% | 3.12% |
| COc1cc2ncn(-c3cc(OCc4ccccc4C(F)(F)F)c(C(C)=O)s3)c2cc1OC | 7.96% | 2.84% | 2.74% | 2.64% | 2.73% | 3.27% | 9.16% | 2.58% | 6.41% | -0.33% |
| Cc1ccc(C(=O)NC(C)C)cc1-c1ccc(C(=O)NCC2CC2)cc1 | -1.61% | -2.77% | -3% | -5.37% | -2.8% | -4.22% | -3.57% | -4.95% | -3.57% | 1.18% |
| Fc1ccc(-c2ncn(C3CCNCC3)c2-c2ccnc(Oc3ccc(F)c(F)c3)n2)cc1 | 3.96% | 2.73% | 2.2% | -3.39% | 0.21% | 0.37% | 2.12% | 0.74% | 2.67% | -2.57% |
| COc1cc2ncn(-c3cc(OCc4cccs4)c(C(N)=O)s3)c2cc1OC | 12.9% | 1.87% | 1.21% | -3.02% | 7.33% | 1.75% | 15.3% | 1.72% | 12.4% | -0.52% |
| COc1cccc(-n2cnc3c(N/N=C/c4ccncc4)ncnc32)c1 | 4.82% | -0.04% | -1.27% | -7.19% | -2.61% | -3.25% | 10.7% | -3.58% | 3.63% | -4.06% |
| CN(C)c1ccc2c(c1)/C(=C/Nc1ccc(S(N)(=O)=O)cc1)C(=O)N2 | 8.18% | 0.6% | 0.4% | 3.54% | 15.3% | 5.56% | 31.6% | 7.1% | 29.6% | 1.99% |

| SMILES | inhibition [1] | inhibition [2] | inhibition [3] | inhibition [4] | inhibition [5] | inhibition [6] | inhibition [7] | inhibition [8] | inhibition [9] | inhibition [10] |
| --- | --- | --- | --- | --- | --- | --- | --- | --- | --- | --- |
| O=C1NC(=O)C(c2cccc(Cl)c2)=C1Nc1ccc(Cl)c(C(=O)O)c1 | 2.51% | 2.13% | 2.52% | 3.46% | 16.2% | 8.43% | 20.6% | 6.79% | 24.8% | -1.89% |
| C#Cc1cccc(Nc2ncnc3ccc(OCCCCNCCS(C)(=O)=O)cc23)c1 | 3.37% | 2.69% | 6.01% | 0.37% | 0.98% | 1.4% | 2.36% | 5.79% | 3.33% | -4.44% |
| NC(=O)c1ccc(Oc2nccc(-c3c(-c4ccc(F)cc4)ncn3C3CCNCC3)n2)cc1 | 10.6% | 4.82% | 4.5% | 5.23% | 8.19% | 11.3% | 8.04% | 11% | 6.64% | 5.18% |
| Fc1ccc(-c2ncn(C3CCNCC3)c2-c2ccnc(Oc3ccc4c(c3)OCO4)n2)cc1 | 10.4% | 4.19% | 3.36% | 3.51% | 11.8% | 6.16% | 12% | 6.95% | 9.41% | – |
| O=C(Nc1n[nH]c2cc(-c3cc(F)ccc3F)ccc12)C1CC1 | 3.05% | 2.89% | 3.45% | 0.53% | 1.69% | 1.35% | 6.04% | 3.51% | 2.02% | -1.89% |
| CCS(=O)(=O)c1ccc(OC)c(Nc2ncc(-c3ccccc3Cl)o2)c1 | 2.34% | 0.35% | 0.33% | 2.09% | 7.29% | 6.83% | 33% | 6.65% | 32.4% | 3.96% |
| CCN(CC)Cc1ccc(Nc2nccc(-c3cnn4ncccc34)n2)cc1 | 15.5% | 5.99% | 28% | 1.77% | 11.6% | 4.18% | 8.8% | 2.66% | 5.35% | -1.71% |
| N#Cc1ccc(Oc2nccc(-c3c(-c4ccc(F)cc4)ncn3C3CCNCC3)n2)cc1 | 4.07% | 4.54% | 4.03% | -0.69% | 5.45% | 3.13% | 6.84% | 3.14% | 5.22% | 0.73% |
| CN(C)CCOc1ccc(-c2cc(-c3ccc4c(c3)CCC4=NO)c(-c3ccncc3)o2)cc1 | -0.96% | 0.22% | -1.71% | -4.37% | -0.28% | -2.17% | -0.7% | -1.69% | -0.19% | 1.99% |
| Cc1nnc(-c2ccc(C)c(-c3ccc(C(=O)NCc4ccc(Cl)cc4)cc3)c2)o1 | 3.71% | 2.32% | 1.83% | -2.72% | -1.85% | 0.07% | 11.1% | 1.78% | -1.81% | – |
| COc1ccc(C2=C(N3CCc4ccccc43)C(=O)NC2=O)cc1 | 4.91% | 3.03% | 5.04% | 4.17% | 8.02% | 4.11% | 6.4% | 8.71% | 8.26% | 2.43% |
| C/C(Nc1ccc(S(N)(=O)=O)cc1)=C1/C(=O)Nc2ccccc21 | 10.5% | -2.91% | -3.39% | -4.77% | 6.33% | 0.2% | 21.1% | 0.94% | 21% | 1.73% |
| Fc1ccc(-c2ncn(CCCN3CCOCC3)c2-c2ccncc2)cc1 | -1.08% | -0.1% | -0.6% | 0.01% | -2.73% | -1.34% | 2.45% | 0.86% | 2.18% | -3% |
| FC(F)(F)c1cccc(Nc2nccc(-c3cnn4nc(-c5ccccc5)ccc34)n2)c1 | 4.03% | 1.27% | 2.38% | -1.25% | -0.07% | 1.56% | 3.34% | 1.31% | 2.97% | -0.29% |
| NC(=O)c1cc(-c2ccncc2)cc(-c2ccccc2)c1N | 4.57% | 3.8% | 3.92% | 8.68% | 6.54% | 5.47% | 8.42% | 7.6% | 6.17% | 0.6% |
| Clc1ccc(CNc2nccc(-c3cnn4ncccc34)n2)cc1 | 1.93% | 0.01% | 1.6% | 0.58% | -1.59% | 0.2% | 1.7% | -0.71% | -0.67% | 4.74% |
| COc1ccc(-c2ccc3c(NC(=O)C4CC4)n[nH]c3n2)cc1 | 3.63% | 0.69% | 0.62% | -1.21% | 0.21% | 0.09% | 0.42% | 1.8% | 0.95% | -0.34% |
